Molecules are shown by their SMILES. Inconclusive results are not listed. Calls of active or inactive are those of the source. Unless noted, the call rests on the fitted dose curve; in most records, active means well fitted curve in the direction sought with a large enough effect; inconclusive means small, poorly fitted or top-dose-only effect, or another doubt; inactive means no such curve, though single readings can be large; an effect the other way counts as inactive or inconclusive. Bridge positions count the residues as written; N and C are the ends. Square brackets hold non-standard residues; d marks the D form. Peptide text beside a SMILES is read from it. * marks the point of attachment. Ileψ(thiazoline)Cys = CC[C@H](C)[C@H](N)C1=N[C@H](C(=O)*)CS1; d(aIle) = CC[C@H](C)[C@@H](N)C(=O)O; dOrn = NCCC[C@@H](N)C(=O)O

The nature of experiment [1]: AP1 Signaling Pathway (AID 357; active means well fitted curve in either direction with a large enough effect, not every such curve was filed as active;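 further: ME-180 reporter cells stimulated with EGF at its EC50 level; on the % scale 0 is the no-effect control and ±100 the full control effect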). A digest of the protocol:
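A ratiometric CCF4 readout (405 nm excitation; 460 and 530 nm emission) quantified AP-1-driven beta-lactamase in ME-180 cells after 5 h with compound and EC50 EGF; AC50 values were derived for activators and inhibitors.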

Experiment [2] in a line: NFAT Signaling Pathway (AID 444; active means well fitted curve in either direction with a large enough effect, not every such curve was filed as active;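 further: carbachol stimulus at about its EC50 of 1 µM final; on the % scale 0 is the no-effect control and ±100 the full control effect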). Conditions: Jurkat NFAT-bla M1, carbachol, beta-lactamase ratio, 5 h; at 17.2 µM (top of the series) unless noted. A digest of the protocol: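 Read-out: CCF4 FRET ratio (460 nm/530 nm) after 1 h RT dye loading, used for %activity and AC50 from titration series. Cells: Jurkat NFAT-β-lactamase/M1 line, treated with compound plus 1 uM carbachol for 5 h, 37 °C.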

Experiment [3] is described as follows: Stat Signaling Pathway (AID 446; active means well fitted curve in either direction with a large enough effect, not every such curve was filed as active;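 further: ME-180 cervical cancer cells given 40 pM IL-6 alongside compound; SIE-controlled beta-lactamase reporter measured as 460/530 nm FRET emission ratio; on the % scale 0 is the no-effect control and ±100 the full control effect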). Summed up: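 ME-180 SIE-bla cells; overnight plating; cpd + IL-6 40 pM, 5 h, 37 C; LiveBLAzer 2.5 h RT; 460/530 nm emission ratio. Normalized to 300 pM IL-6 and 125 nM JAK inhibitor controls.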
Experiment [4] has as its target Glucocorticoid receptor (Homo sapiens) (UniProt P04150). The experiment can be described thus: GR-GFP Redistribution (AID 450;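 active means compounds whose dose series gives a full or clear partial fitted curve of increased nuclear translocation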; further: potency means the concentration at half of the fitted maximal effect). Conditions: U2OS GR-GFP nuclear translocation, laser cytometry, 2 h.
The target is the same in experiment [5]. The experiment can be described thus: GR-EFC Redistribution (AID 451; calls by dose curve; further: potency means the concentration at half of the fitted maximal effect). Conditions: CHO-K1 GR-EFC translocation, beta-gal luminescence, 2 h. Summed up:
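Translocation of GR-ED fusion to nuclear EA restores b-gal, read by luminescence after 1 h room-temperature detection. Engineered CHO-K1 biosensor cells, 1,000/well, exposed 2 h at 37 C to titrations up to 46 uM final.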

For experiment [6], the target named is Mitogen-activated protein kinase 10 (Mus musculus) (UniProt Q61831). The experiment is described as follows: JNK3 AlphaScreen Assay (AID 530; active means well fitted curve in either direction with a large enough effect, not every such curve was filed as active;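 further: kinase came from lysate of stimulated human HepG2 cells; signal reports phosphorylation of biotinylated GST-cJun 1-79 at Ser73 with 10 µM ATP; on the % scale 0 is the no-effect control and ±100 the full control effect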). Summed up:
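Room-temperature AlphaScreen kinase assay; pre-activated HepG2 lysate as JNK3 source, biotin-GST-cJun(1-79) substrate, 10 uM ATP, compound 15 min preincubation.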
(In general: In Alpha technology, singlet oxygen from a donor bead excites a nearby acceptor bead.)

Experiment [7] has as its target 3',5'-cyclic-AMP phosphodiesterase 4B (Homo sapiens) (UniProt Q07343). The experiment is described as follows: qHTS Assay for Inhibitors of PDE-IV (AID 607; active means well fitted activation curve with a large enough effect in the main read-out, with a control signal flat, not every such curve was filed as active; further: % of control where 0% means no effect). Summed up: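 ACTOne HEK293 cells carry a modified cAMP-gated CNG channel and express endogenous PDE4; plated 1000 cells/well, compounds up to 22.9 uM final. Membrane-potential dye fluorescence (ex 535/em 590) was read; parental cells received 10 uM forskolin + 100 uM RO 20-1724.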

Experiment [8] is described as follows: qHTS Assay for Lipid Storage Modulators (AID 1519; calls by dose curve). Conditions: Drosophila S3 cells, BODIPY lipid droplet/cell ratio, laser cytometry, cells loaded with oleic acid; for activity change, negative = inhibition: at 25.7 µM (top of the series). A digest of the protocol: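 Cells seeded at 5,000 per well were treated with compounds over a concentration series and loaded with oleic acid (400 uM, as added). Lipid droplet fluorescence (488 nm excitation, 500-530 nm channel) was read by laser-scanning cytometry and normalized to 20 uM Triacsin C.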
For orientation: In qHTS, concentration-response curves come from the screen itself.

The target in experiment [9] is Ubiquitin carboxyl-terminal hydrolase 1 (Homo sapiens) (UniProt O94782). The experiment is described as follows: Inhibitors of USP1/UAF1: Pilot qHTS (AID 504865).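 Further: rhodamine fluorescence freed from ubiquitin-rhodamine substrate followed over time; top concentration of the series differs between compounds; on the % scale 0 is the no-effect control and ±100 the full control effect; nearly all actives have a fitted effect of over 35% in size.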 Summed up: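 Deubiquitinase activity followed as kinetic rhodamine fluorescence release from 150 nM Ub-Rho. 1 nM USP1/UAF1 with compound, after 15 min room-temperature preincubation, in HEPES pH 7.8 buffer containing TCEP, EDTA, BSA and Tween-20.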
Ubiquitin carboxyl-terminal hydrolase 1 (Homo sapiens), sequence (O94782 whole entry, looked up): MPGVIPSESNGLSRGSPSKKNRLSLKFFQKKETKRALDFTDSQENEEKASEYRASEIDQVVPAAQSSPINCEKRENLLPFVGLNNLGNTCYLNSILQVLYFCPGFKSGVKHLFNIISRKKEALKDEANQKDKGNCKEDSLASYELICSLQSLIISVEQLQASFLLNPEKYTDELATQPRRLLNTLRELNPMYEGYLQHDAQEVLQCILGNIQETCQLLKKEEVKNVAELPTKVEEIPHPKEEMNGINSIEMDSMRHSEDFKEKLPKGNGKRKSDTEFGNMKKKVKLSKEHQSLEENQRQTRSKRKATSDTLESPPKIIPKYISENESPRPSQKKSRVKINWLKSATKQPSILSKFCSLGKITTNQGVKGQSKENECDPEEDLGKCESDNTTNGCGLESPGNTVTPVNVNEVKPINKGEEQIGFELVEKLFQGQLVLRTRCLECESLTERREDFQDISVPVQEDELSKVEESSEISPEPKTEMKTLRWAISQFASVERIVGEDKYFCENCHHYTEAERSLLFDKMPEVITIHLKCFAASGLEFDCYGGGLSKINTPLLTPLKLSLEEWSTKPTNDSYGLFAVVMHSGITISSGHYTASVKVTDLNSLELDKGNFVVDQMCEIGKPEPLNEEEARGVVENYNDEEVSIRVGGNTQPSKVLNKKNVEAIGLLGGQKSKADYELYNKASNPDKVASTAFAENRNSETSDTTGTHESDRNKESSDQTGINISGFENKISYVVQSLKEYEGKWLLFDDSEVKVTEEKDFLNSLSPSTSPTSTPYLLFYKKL

In experiment [10] the target is Luciferin 4-monooxygenase (Photinus pyralis) (UniProt P08659). The experiment is described as follows: Biochemical firefly luciferase enzyme assay for NPC (AID 624030).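 Further: purified P. pyralis luciferase at 10 nM with luciferin and ATP substrate; 0% = DMSO and -100% = full luciferase inhibition by PTC124 control; nearly all actives have a fitted effect of over 70% in size.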 Summed up: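 Direct inhibition of firefly luciferase enzyme (10 nM final, 50 mM Tris Acetate) assessed by luminescence within 5 minutes. Percent activity scaled between DMSO and PTC124 positive control, with concentration-effect curves classified by fit quality and response.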
Luciferin 4-monooxygenase (Photinus pyralis), sequence (P08659 whole entry, looked up): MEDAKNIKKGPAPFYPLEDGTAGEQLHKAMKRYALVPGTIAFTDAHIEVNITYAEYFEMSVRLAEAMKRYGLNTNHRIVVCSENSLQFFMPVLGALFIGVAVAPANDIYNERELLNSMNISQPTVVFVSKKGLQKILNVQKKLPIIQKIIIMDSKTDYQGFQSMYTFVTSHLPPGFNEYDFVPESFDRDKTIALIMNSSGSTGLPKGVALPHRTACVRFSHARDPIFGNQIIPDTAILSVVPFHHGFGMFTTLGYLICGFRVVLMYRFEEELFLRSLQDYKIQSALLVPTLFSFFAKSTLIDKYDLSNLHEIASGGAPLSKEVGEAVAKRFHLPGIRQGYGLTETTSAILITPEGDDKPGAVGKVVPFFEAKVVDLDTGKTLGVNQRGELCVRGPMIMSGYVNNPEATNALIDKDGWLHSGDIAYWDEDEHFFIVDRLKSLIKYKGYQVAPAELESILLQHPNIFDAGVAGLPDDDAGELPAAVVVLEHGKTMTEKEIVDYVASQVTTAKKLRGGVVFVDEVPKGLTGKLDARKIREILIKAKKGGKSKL

Experiment [11] is described as follows: qHTS profiling for inhibitors of Plasmodium falciparum proliferation (AID 504749).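 Further: 0% = DMSO vehicle and full inhibition = artemisinin control; nearly all actives have a fitted effect of over 60% in size.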 The note with it: P. falciparum in erythrocytes, SYBR Green DNA, 72 h. A digest of the protocol:
(§1)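 Three-day growth assay of blood-stage parasites in erythrocytes (0.3% parasitemia, 2.5% hematocrit) at 37 C, 5% CO2, quantified by SYBR Green DNA staining after overnight detergent lysis.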

Experiment [12] concerns C2A. The experiment is described as above. The note with it: P. falciparum in erythrocytes, SYBR Green DNA, 72 h; series mostly up to 12.8 µM. Summed up:
as §1

The subject of experiment [13] is CP191. The experiment is described as above. Conditions: P. falciparum in erythrocytes, SYBR Green DNA, 72 h; series mostly up to 12.8 µM. A digest of the protocol:
as §1

Experiment [14] relates to CP238. The experiment is described as above. Conditions: P. falciparum in erythrocytes, SYBR Green DNA, 72 h; series mostly up to 12.8 µM. Summed up:
as §1

For experiment [15], the system named is CP256. Described as above. The note with it: P. falciparum in erythrocytes, SYBR Green DNA, 72 h; series mostly up to 12.8 µM. A digest of the protocol:
as §1

Experiment [16] concerns FAB9. The experiment is described as above. The note with it: P. falciparum in erythrocytes, SYBR Green DNA, 72 h; series mostly up to 12.8 µM. Summed up:
as §1

Experiment [17] deals with JCK. Described as above. Conditions: P. falciparum in erythrocytes, SYBR Green DNA, 72 h; series mostly up to 12.8 µM. A digest of the protocol: as §1
Experiment [18] has as its target ATP-dependent 6-phosphofructokinase (Trypanosoma brucei brucei) (UniProt O15648). The experiment can be described thus: qHTS Assay to Find Inhibitors of T. brucei phosphofructokinase: hit validation (AID 492961). Summed up:
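Measures ADP output of PFK (1.25 nM) at 0.1 mM ATP, 0.5 mM F6P, pH 8.0 TEA buffer with 5 mM MgCl2. No-enzyme wells define full inhibition; uninhibited enzyme wells define zero.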

The subject of experiment [19] is SC27B. The experiment can be described thus: qHTS profiling for inhibitors of Plasmodium falciparum proliferation (AID 504749).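 Further: 0% = DMSO vehicle and full inhibition = artemisinin control; nearly all actives have a fitted effect of over 60% in size.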 Conditions: P. falciparum in erythrocytes, SYBR Green DNA, 72 h; series mostly up to 12.8 µM. Summed up:
as §1

Where [20] appears, read: measured here: cell count channel max response.
The mark [21] stands for this setting: measured here: lipid channel max response.
[22] abbreviates: at 28.7 µM (top of the series), parasite line A.
The mark [23] stands for this setting: at 28.7 µM (top of the series), parasite line B.

3',5'-cyclic-AMP phosphodiesterase 4B (Homo sapiens), sequence (Q07343 whole entry, looked up): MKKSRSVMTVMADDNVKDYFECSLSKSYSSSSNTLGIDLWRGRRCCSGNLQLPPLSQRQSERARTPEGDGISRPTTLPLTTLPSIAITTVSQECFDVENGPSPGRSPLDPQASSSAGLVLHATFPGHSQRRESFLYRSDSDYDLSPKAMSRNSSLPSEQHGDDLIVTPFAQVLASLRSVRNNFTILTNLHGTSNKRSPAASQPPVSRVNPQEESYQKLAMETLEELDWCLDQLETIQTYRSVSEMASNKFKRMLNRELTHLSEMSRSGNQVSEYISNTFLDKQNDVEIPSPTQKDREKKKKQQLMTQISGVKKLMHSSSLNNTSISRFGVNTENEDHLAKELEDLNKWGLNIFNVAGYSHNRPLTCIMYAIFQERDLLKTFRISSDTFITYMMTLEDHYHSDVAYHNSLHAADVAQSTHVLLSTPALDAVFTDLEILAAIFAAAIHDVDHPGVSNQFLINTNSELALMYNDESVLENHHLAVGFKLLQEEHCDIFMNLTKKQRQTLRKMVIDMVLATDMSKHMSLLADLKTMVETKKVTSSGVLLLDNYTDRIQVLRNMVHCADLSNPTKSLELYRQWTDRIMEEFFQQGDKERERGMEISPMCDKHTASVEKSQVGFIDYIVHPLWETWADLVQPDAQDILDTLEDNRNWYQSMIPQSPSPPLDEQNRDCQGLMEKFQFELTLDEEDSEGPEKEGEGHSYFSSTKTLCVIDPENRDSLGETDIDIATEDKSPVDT
Glucocorticoid receptor (Homo sapiens), sequence (P04150 whole entry, looked up): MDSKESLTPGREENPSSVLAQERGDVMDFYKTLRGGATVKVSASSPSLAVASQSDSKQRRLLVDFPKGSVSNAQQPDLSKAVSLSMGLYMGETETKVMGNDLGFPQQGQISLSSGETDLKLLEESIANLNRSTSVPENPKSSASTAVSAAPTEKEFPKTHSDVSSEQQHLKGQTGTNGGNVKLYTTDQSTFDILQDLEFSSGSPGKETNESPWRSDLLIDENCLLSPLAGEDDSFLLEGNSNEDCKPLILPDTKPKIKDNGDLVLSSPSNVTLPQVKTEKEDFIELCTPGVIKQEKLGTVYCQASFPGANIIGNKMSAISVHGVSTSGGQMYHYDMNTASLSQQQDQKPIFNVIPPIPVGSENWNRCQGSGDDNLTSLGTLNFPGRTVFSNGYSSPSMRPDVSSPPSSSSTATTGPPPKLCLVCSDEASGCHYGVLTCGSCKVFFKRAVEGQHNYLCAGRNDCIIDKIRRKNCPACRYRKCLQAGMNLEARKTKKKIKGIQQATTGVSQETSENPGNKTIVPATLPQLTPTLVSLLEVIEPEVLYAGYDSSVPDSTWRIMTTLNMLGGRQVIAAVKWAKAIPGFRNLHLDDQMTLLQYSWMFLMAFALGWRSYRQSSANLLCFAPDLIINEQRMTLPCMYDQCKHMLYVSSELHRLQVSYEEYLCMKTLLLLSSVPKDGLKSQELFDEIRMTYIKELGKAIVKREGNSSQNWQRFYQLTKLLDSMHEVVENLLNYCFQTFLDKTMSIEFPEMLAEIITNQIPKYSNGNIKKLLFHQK
ATP-dependent 6-phosphofructokinase (Trypanosoma brucei brucei), sequence (O15648 whole entry, looked up): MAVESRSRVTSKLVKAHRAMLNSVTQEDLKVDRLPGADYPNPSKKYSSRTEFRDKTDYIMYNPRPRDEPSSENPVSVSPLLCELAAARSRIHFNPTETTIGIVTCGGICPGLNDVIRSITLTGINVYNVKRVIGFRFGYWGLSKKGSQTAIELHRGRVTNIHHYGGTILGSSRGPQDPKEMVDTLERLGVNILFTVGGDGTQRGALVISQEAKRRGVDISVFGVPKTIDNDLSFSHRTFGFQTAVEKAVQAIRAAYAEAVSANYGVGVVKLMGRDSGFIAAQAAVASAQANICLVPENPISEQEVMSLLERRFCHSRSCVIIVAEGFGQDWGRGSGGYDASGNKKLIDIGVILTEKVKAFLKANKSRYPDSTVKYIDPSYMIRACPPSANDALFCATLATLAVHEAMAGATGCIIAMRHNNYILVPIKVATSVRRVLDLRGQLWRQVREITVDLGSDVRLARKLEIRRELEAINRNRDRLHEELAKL

Turning to `C=C1CC23C[C@H]4[C@@H]5[C@@]6(C)C[C@H](OC(=O)c7ccccc7)[C@@H](OC(C)=O)[C@]57[C@@H]2[C@@H](OC(C)=O)[C@H]1[C@@H](O)[C@H]3[C@H]7N4C6`, the call in experiment [1], in experiment [3] and in experiment [7] was inactive. Further, the figures for the activity change, negative = inhibition in experiment [2] and in experiment [8] were -10.3% (inactive) and -1.43% (inactive), respectively. The Potency in experiment [4] and in experiment [5] was > 20.6 µM (inactive) in each case. Further, the Potency entry in experiment [6] is “inactive”. Moreover, the figures for the max response in experiment [8] (setting [20]) and in experiment [8] (setting [21]) were -3.09% and -1.64%, respectively.
Regarding `CC[C@H](C)[C@H](N)C1=N[C@H](C(=O)N[C@@H](CC(C)C)C(=O)N[C@@H](CCC(=O)O)C(=O)N[C@@H](C(=O)N[C@H]2CCCCNC(=O)[C@@H](CC(N)=O)NC(=O)[C@@H](CC(=O)O)NC(=O)[C@@H](Cc3cnc[nH]3)NC(=O)[C@@H](Cc3ccccc3)NC(=O)[C@@H]([C@@H](C)CC)NC(=O)[C@@H](CCCN)NC2=O)[C@@H](C)CC)CS1` ({Ileψ(thiazoline)Cys}-LE[d(aIle)]K[dOrn][d(aIle)][dF][dH][dD][dN]; lactam 4-C), the molecule was called inactive in experiment [1], in experiment [3] and in [7]. Moreover, the activity change, negative = inhibition is 1.53% (inactive) in experiment [2] and -0.807% (inactive) in experiment [8]. Moreover, the Potency result in experiment [6], in [9], in experiment [10], in [12], in experiment [13] and in experiment [14] was “inactive” throughout. Moreover, the Potency result in [15], in experiment [16] and in experiment [17] was “inactive” in each case. The max response in experiment [8] (setting [20]) is -6.25%; in experiment [8] (setting [21]), -6.65%. The activity, negative = inhibition in [11] (at 12.8 µM (top of the series), parasite line A) is 0.552% (inactive); in experiment [11] (at 12.8 µM (top of the series), parasite line B), 7.07% (inactive).
As to `C[C@@H]1O[C@H](O[C@@H]2\C=C/C=C\C=C/C=C\C[C@H](C)OC(=O)/C=C\[C@H]3O[C@@H]3C[C@H](O)C[C@]3(O)C[C@@H](O)[C@@H](C(=O)O)[C@H](C2)O3)[C@@H](O)[C@H](N)[C@@H]1O` (stereo in doubt), the outcome in experiment [1], in experiment [3], in [7] and in experiment [18] was inactive. For the same molecule, the activity change, negative = inhibition in experiment [2] was -3.9% (inactive); in experiment [8] it was 2.21% (inactive). Also, the Potency entry in experiment [6], in experiment [9], in experiment [10], in experiment [12], in experiment [13] and in [14] was “inactive” throughout. Also, the Potency result in experiment [15], in experiment [16], in experiment [17] and in experiment [19] was “inactive” in each case. Moreover, the max response was -4.86% in experiment [8] (setting [20]) and 0.155% in experiment [8] (setting [21]). The activity, negative = inhibition in experiment [11] (setting [22]) was 9.05% (inactive); in [11] (setting [23]) it was 8% (inactive).
On to `O=C1OCCN1/N=C\c1ccc([N+](=O)[O-])o1`, for which the outcome in experiment [1], in [3] and in experiment [7] was inactive. Also, the values for the activity change, negative = inhibition in experiment [2] and in [8] were -2.86% (inactive) and -2% (inactive), respectively. In addition, the Potency in experiment [4] and in experiment [5] was > 20.6 µM (inactive) throughout. Besides, the Potency entry in experiment [6] and in [9] was “inactive” each time. Besides, the results for the max response in experiment [8] (setting [20]) and in experiment [8] (setting [21]) were -13.3% and -14.3%, respectively.
For `c1ccc2c(c1)CCC[C@@H]2C1=NCCN1`, the outcome in [1], in experiment [3], in experiment [7] and in experiment [18] was inactive. The activity change, negative = inhibition in [2] is 4.55% (inactive); in experiment [8], 1.29% (inactive). For the same molecule, the Potency result in [6], in experiment [9], in [10], in experiment [12], in experiment [13] and in experiment [14] was “inactive” each time. For the same molecule, the Potency entry in experiment [15], in [16], in experiment [17] and in experiment [19] was “inactive” each time. Moreover, the max response in experiment [8] (setting [20]) is 4.77%; in experiment [8] (setting [21]), 6.92%. The activity, negative = inhibition in experiment [11] (setting [22]) is 13.7% (inactive); in [11] (setting [23]) it was -0.664% (inactive).

These data come from PubChem BioAssay (NCATS).
